The list is not random: actives were taken first. Their share in the collection is about 31%.
CYP2C9 activ: human CYP2C9 activators, primary screen, biochemical, luminescence. Cytochrome P450 2C9 (Homo sapiens), P11712. recombinant CYP2C9, luciferin-H conversion; hits give high values; factor 1 = untreated enzyme, 0 = blocked. activation factor at 5 µM. 96,000 tested, 1.4% active. AID 1024, 2008;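 active = activation factor of 2 or more for CYP2C9 at a 5 µM dose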;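 note: 0 = sulfaphenazole-blocked wells and 1 = vehicle-only wells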
PLAP activator: PLAP enzyme activators, biochemical, luminescence, HTS. 96,000 tested, 1.2% active. Alkaline phosphatase, placental type (Homo sapiens), P05187. activation fold at 20 µM. AID 696, 2007. purified PLAP enzyme, luminescent substrate read-out; hits give high values; in the data active = activation fold above about 2
Target sequence (P05187 whole entry, looked up): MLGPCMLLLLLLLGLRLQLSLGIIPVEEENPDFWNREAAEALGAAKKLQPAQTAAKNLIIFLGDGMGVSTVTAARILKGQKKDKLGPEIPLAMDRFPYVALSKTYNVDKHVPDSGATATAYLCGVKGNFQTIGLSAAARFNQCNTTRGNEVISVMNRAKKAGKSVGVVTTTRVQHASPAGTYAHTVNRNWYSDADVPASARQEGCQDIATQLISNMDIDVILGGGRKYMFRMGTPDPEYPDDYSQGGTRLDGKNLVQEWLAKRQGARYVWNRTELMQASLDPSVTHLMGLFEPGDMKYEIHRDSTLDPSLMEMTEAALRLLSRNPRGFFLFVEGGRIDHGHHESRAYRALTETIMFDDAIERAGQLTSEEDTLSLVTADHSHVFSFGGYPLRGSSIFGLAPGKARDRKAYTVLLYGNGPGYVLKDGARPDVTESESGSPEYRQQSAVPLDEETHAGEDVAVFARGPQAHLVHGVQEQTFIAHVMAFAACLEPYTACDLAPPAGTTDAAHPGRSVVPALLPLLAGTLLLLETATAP
CYP2C19 act: human CYP2C19 activators, primary screen, biochemical, luminescence; recombinant CYP2C19, luciferin-H EGE luminescence; hits give high values; 0 = fully inhibited enzyme, 1 = untreated enzyme; Cytochrome P450 2C19 (Homo sapiens), P33261; 96,000 tested, under 10 active; AID 1025, 2008; activation factor at 5 µM;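 active = activation factor of at least 2 at 5 µM in the primary screen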;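 note: 0 = wells with 2.5 mM tranylcypromine and 1 = vehicle-only wells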
CYP2C9 inhib: blockers of cytochrome P450 2C9 activity – biochemical, luminescence, ADME assay, primary screen; inhibition, % at 5 µM; P11712; CYP2C9 Supersomes, luciferin-H conversion; 96,000 tested, 20% active; AID 777, 2007;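 active = blocking of liver enzyme CYP2C9 beyond about 50% at 5 µM, limit read from the data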
CYP2C19 inh: blockers of cytochrome P450 2C19 activity – biochemical, luminescence, ADME assay, primary screen | CYP2C19 Supersomes, luciferin-H EGE luminescence, 30 min | inhibition, % at 5 µM | 96,000 tested, 21% active;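 active = CYP2C19 inhibition above a set limit at 5 µM in the primary screen, cut at about 50% in these data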;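 note: plate controls were negative control wells for no effect and 2.5 mM tranylcypromine positive control for full effect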
Active calls of the source: *.

How did CCCC(=O)NCCCc1nc2ccccc2n1C(C)C do in these assays?
CYP2C9 activ: 1.4; PLAP activator: 0.9; CYP2C19 act: 0.9; CYP2C9 inhib: -41; CYP2C19 inh: 7

How did CCN(c1nc(C)cc(OC)n1)S(=O)(=O)c1ccccc1 do in these assays?
CYP2C9 activ: 0.8; PLAP activator: 0.9; CYP2C19 act: 0.2; CYP2C9 inhib: 20; CYP2C19 inh: 76*

How did Cc1ccnc(SCCn2c(N3CCN(Cc4ccccc4)CC3)nc3c2c(=O)[nH]c(=O)n3C)n1 do in these assays?
CYP2C9 activ: 0.2; PLAP activator: 1.8; CYP2C19 act: 0.2; CYP2C9 inhib: 78*; CYP2C19 inh: 83*

How did CC(C)(C)n1nnnc1CN1CCSCC1 do in these assays?
CYP2C9 activ: 1; PLAP activator: 1.1; CYP2C19 act: 0.7; CYP2C9 inhib: 0; CYP2C19 inh: 31

Results for COc1ccc(NC(=O)CN(C)C(=O)c2ccc(C)s2)cc1 ?
CYP2C9 activ: 1; PLAP activator: 1.1; CYP2C19 act: 1; CYP2C9 inhib: 1; CYP2C19 inh: 0

Results for COc1ccc(S(=O)(=O)N(C)CC(=O)NCCC2=CCCCC2)cc1 ?
CYP2C9 activ: 2.4*; PLAP activator: 1; CYP2C19 act: 0.7; CYP2C9 inhib: -136; CYP2C19 inh: 32

Results for O=c1n(Cc2ccccc2)c2cc(Cl)cnc2n1Cc1ccccc1 ?
CYP2C9 activ: 0.9; PLAP activator: 1; CYP2C19 act: 0.8; CYP2C9 inhib: 9; CYP2C19 inh: 23

Results for O=C(CCSc1ccccc1)Nc1ccc(S(=O)(=O)N2CCOCC2)cc1 ?
CYP2C9 activ: 0.2; PLAP activator: 1.7; CYP2C19 act: 0.4; CYP2C9 inhib: 85*; CYP2C19 inh: 55*

What do the screens show for `C=CCOc1ccc2c(c1)c(S(=O)(=O)c1ccc(C)cc1)cn2COC`?
CYP2C9 activ: 0.6; PLAP activator: 1.6; CYP2C19 act: 0.1; CYP2C9 inhib: 37; CYP2C19 inh: 89*

Results for COCCN=C1Sc2nc3ccc(C)cc3cc2CN1Cc1ccco1 ?
CYP2C9 activ: 0.3; PLAP activator: 2*; CYP2C19 act: 0.4; CYP2C9 inhib: 68*; CYP2C19 inh: 59*

What do the screens show for `COc1ccc(C(=O)NC(Nc2ccccc2)C(Cl)(Cl)Cl)cc1` (centres undefined)?
CYP2C9 activ: 0.2; PLAP activator: 1.1; CYP2C19 act: 0.6; CYP2C9 inhib: 85*; CYP2C19 inh: 36

What do the screens show for `COc1ccc(C2(O)CCN(C(=O)NC3CCCCC3)CC2)cc1`?
CYP2C9 activ: 1; PLAP activator: 1; CYP2C19 act: 1.1; CYP2C9 inhib: -1; CYP2C19 inh: -9

What do the screens show for `CCNC(=O)CSc1nnc(C2CC2)n1-c1ccccc1`?
CYP2C9 activ: 1.1; PLAP activator: 1.1; CYP2C19 act: 1.1; CYP2C9 inhib: -12; CYP2C19 inh: -10

What do the screens show for `Cc1ccccc1C(=O)N1CCC(C(N)=O)CC1`?
CYP2C9 activ: 0.9; PLAP activator: 1.4; CYP2C19 act: 1; CYP2C9 inhib: 8; CYP2C19 inh: 0

How did O=S(=O)(NC1CCCCCCC1)c1cccs1 do in these assays?
CYP2C9 activ: 0.5; PLAP activator: 0.9; CYP2C19 act: 0.5; CYP2C9 inhib: 49; CYP2C19 inh: 54*

How did COc1ccc(CCNC(=O)C2CCN(S(=O)(=O)c3ccc(-n4cnnn4)cc3)CC2)cc1OC do in these assays?
CYP2C9 activ: 0.7; PLAP activator: 1.3; CYP2C19 act: 0.7; CYP2C9 inhib: 29; CYP2C19 inh: 31

What do the screens show for `CCC(C)c1ccc(-c2cc(C(=O)OCC(=O)Nc3cc(C)on3)c3ccccc3n2)cc1` (centres undefined)?
CYP2C9 activ: 0.7; PLAP activator: 0.3; CYP2C19 act: 0.5; CYP2C9 inhib: 30; CYP2C19 inh: 51*

Results for OC(COc1ccc2ccccc2c1)Cn1ccnc1 (centres undefined) ?
CYP2C9 activ: 0; PLAP activator: 1.5; CYP2C19 act: 0; CYP2C9 inhib: 98*; CYP2C19 inh: 100*

How did CCCn1c(=O)[nH]c(=O)c2c1nc(-c1ccccc1)n2CCN1CCOCC1 do in these assays?
CYP2C9 activ: 1.1; PLAP activator: 1.1; CYP2C19 act: 1.2; CYP2C9 inhib: -11; CYP2C19 inh: -17

What do the screens show for `COc1ccc(C(=O)c2ccccc2Cl)cc1`?
CYP2C9 activ: 2.5*; PLAP activator: 0.9; CYP2C19 act: 0.2; CYP2C9 inhib: -154; CYP2C19 inh: 81*

How did C=C(C)c1cccc(C(C)(C)NC(=O)N(Cc2ccccc2)Cc2ccco2)c1 do in these assays?
CYP2C9 activ: 0.3; PLAP activator: 0.9; CYP2C19 act: 0.6; CYP2C9 inhib: 72*; CYP2C19 inh: 42

How did O=C(COC(=O)Cc1cn2ccsc2n1)NCc1ccc2c(c1)OCO2 do in these assays?
CYP2C9 activ: 0.8; PLAP activator: 1.1; CYP2C19 act: 0.9; CYP2C9 inhib: 25; CYP2C19 inh: 5

What do the screens show for `Cc1cccc2cc3c(NC(=O)CC(C)C)nn(C)c3nc12`?
CYP2C9 activ: 1.2; PLAP activator: 1; CYP2C19 act: 1; CYP2C9 inhib: -19; CYP2C19 inh: -1

How did CCOC(=O)c1c(-c2ccc(F)cc2)cn2ccccc12 do in these assays?
CYP2C9 activ: 1; PLAP activator: 0.9; CYP2C19 act: 0.8; CYP2C9 inhib: 5; CYP2C19 inh: 21

How did CC1CN(CCC(=O)Nc2ccc3c(c2)CCC3)CC(C)O1 (centres undefined) do in these assays?
CYP2C9 activ: 0.9; PLAP activator: 1.3; CYP2C19 act: 0.5; CYP2C9 inhib: 8; CYP2C19 inh: 52*

What do the screens show for `Cc1ccc(-n2c(-c3c(-c4ccccc4)noc3C)n[nH]c2=S)cc1`?
CYP2C9 activ: 0.3; PLAP activator: 2.1*; CYP2C19 act: 0.4; CYP2C9 inhib: 68*; CYP2C19 inh: 62*

Results for CN(C1CCCCC1)S(=O)(=O)c1ccc(NC(=O)C2CCCCC2C(=O)O)cc1 (centres undefined) ?
CYP2C9 activ: 1; PLAP activator: 1.4; CYP2C19 act: 0.9; CYP2C9 inhib: 1; CYP2C19 inh: 12

How did Cc1sc2nc(SCC(=O)NCc3ccco3)n(-c3ccccc3)c(=O)c2c1C do in these assays?
CYP2C9 activ: 0.9; PLAP activator: 0.9; CYP2C19 act: 0.9; CYP2C9 inhib: 7; CYP2C19 inh: 8

High-throughput results (PubChem)
